Screening data from PubChem.
Pf apPOL inh: Pf-apPOL DNA polymerase inhibition | AID 1794808 | 210,000 tested, 0.25% active | Recombinant Pf-apPOL, molecular beacon fluorescence, 1.5 h | inhibition, % at 10 µM
mHTT-CaM PPI inh: mHTT-calmodulin interaction abrogation; P42858; AlphaScreen His-mHTT/GST-CaM binding, luminescence; inhibition, % at 15 µM; 190,000 tested, 3.6% active; AID 1671202;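 further: 0% = both proteins with DMSO and 100% = one protein alone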
An asterisk follows results filed as active; · = no result given. In the library only some 3.5% were active in any assay of this set; here they are far more common. No stated cut-off is given here; in the data, active means inhibition above about 50%; inactive means the rest.

SMILES	Pf apPOL inh	mHTT-CaM PPI inh
CC1C=C[C@@H]2[C@H](C1)C(=O)N(Cc1ccccc1)[C@H]2c1ccccc1Br (stereo partly drawn)	-4.3	39.3
COc1ccc(Cl)cc1NC(=O)COc1ccc(C)c(C)c1	-11.4	-14.2
COc1ccc(Nc2ncc3c(n2)CCN(Cc2cccc(C)c2)C3)c(OC)c1	-8.3	9.4
COc1ccc(N2COc3ccc4c(c3C2)OC(=Cc2ccc(OC)c(OC)c2)C4=O)cc1	4.8	31.3
Oc1cccc(Nc2nc(-c3ccccn3)cs2)c1	-4.1	99.0*
Cc1nc(-c2ccccc2)oc1CC(=O)N1CCCCCC1	-3.4	6.7
Cc1ccccc1CS(=O)(=O)CCC(=O)NCCCN1CCC(C)CC1	-14.3	-9.0
CCc1nnc(-c2cccn2CC(=O)NC2CCCC2)o1	-0.6	-6.1
CC(C)N1CCN(C(=O)c2cc3cn(C(C)C)cc3s2)CC1	-5.3	22.4
Cc1cccn2c(=O)c3cc(C(N)=O)c(=N)n(CCN4CCOCC4)c3nc12	7.4	0.0
O=C(Nc1ccc(F)cc1)N1CCn2cccc2C1Cc1ccccc1 (stereo not drawn)	-8.1	69.0*
N#CNC(N)=NCc1ccccc1	0.2	-11.5
COC(=O)c1ccc(C(=O)Nc2nnc(-c3ccn(C(C)C)n3)o2)cc1	-2.6	64.6*
COc1ccc(NC(=O)CN(c2cccc(Cl)c2Cl)S(C)(=O)=O)cc1OC	-4.5	8.7
CCOc1ccccc1NC(=O)c1c(NC(=O)C(F)(F)F)sc2c1CCCCC2	4.4	7.0
CC1=NN(c2ccccc2)C(=O)C1	-2.8	·
O=[N+]([O-])c1ccc(OCCCN2CCOCC2)cc1	4.6	-3.0
COc1ccc2nc(SCc3cccc([N+](=O)[O-])c3)nc(C)c2c1	11.1	-2.6
COc1ccccc1C(=O)NC(C)c1nc2ccccc2n1Cc1ccccc1F (stereo not drawn)	-0.6	55.2*
C=CCOC(=O)COc1ccc2c(c1)OC(=Cc1ccc(OC)c(OC)c1OC)C2=O	0.9	-8.0
CC(=O)NC(/C=C/c1ccccc1)c1cc([N+](=O)[O-])c2cccnc2c1O (stereo not drawn)	7.5	100.0*
Cc1cc(O)c2c(c1)OC(=Cc1cccc(F)c1)C2=O	-4.5	25.6
C=C(C)COc1ccc(-c2[nH]ncc2Oc2ccccc2OCC)c(O)c1	-1.6	66.5*
CCN1/C(=c2\sc3nc4ccccc4n3c2=O)C=Cc2cc(C)ccc21	-0.4	-7.0
Cc1cc(C)c2c(=O)[nH]c(SCC(=O)c3ccc(O)c(O)c3)nc2n1	-4.0	5.5
SMILES	Pf apPOL inh	mHTT-CaM PPI inh
CC(C)(C)NC(=O)C1CCN(c2ccc(Br)cc2)C1=O (stereo not drawn)	-3.5	-2.8
Clc1ccc(N2COc3cc4c(cc3C2)OCO4)cc1	-8.0	12.0
CCn1c(C)c(CN2CCC(C(=O)NCCCN3CCOCC3)CC2)c2ccccc21	-2.8	8.2
COC(=O)c1ccc(C(=O)Nc2nnc(Cc3ccc4c(c3)OCO4)o2)cc1	-48.9	56.8*
CC1CCC2(CC1)N=C(c1ccccc1)C(=O)N2CC(=O)Nc1ccc(F)c(F)c1 (stereo not drawn)	-7.0	76.4*
Cc1cc(N2CCOCC2)nc2ccc(NC(=O)/C=C/c3ccccc3Cl)cc12	-3.0	38.0
COc1ccc(CN2CCN(C(C)=O)CC2)c(C)c1C	-24.8	-0.4
O=C(CN1C(=O)C(c2ccc(F)cc2)=NC12CCCCC2)Nc1ccc(Cl)cc1	-10.1	77.5*
C#CCSc1ccccc1C(=O)O	-3.5	-6.8
O=C(c1ccncc1)N1CCN(Cc2ccccc2)CC1	-10.2	0.4
Nc1c(C(=O)Nc2nccs2)sc2nc3c(cc12)CCCCC3	5.5	63.7*
CN(C)c1ccc(CN2CCc3nc(Nc4ccc5c(c4)OCO5)ncc3C2)cc1	0.0	39.7
CN(C)CCNC(=O)C12CC3CC(C1)CC(c1ccccc1)(C3)C2	-2.2	14.0
COc1ccc(C(O)=C2C(=O)C(=O)N(CCCN3CCOCC3)C2c2ccc(Cl)cc2)cc1 (stereo not drawn)	-12.5	-4.9
COc1cc2c(cc1/C=C1\NC(=O)N(Cc3ccc(F)cc3)C1=O)OCO2	-8.6	-4.0
O=C(/C=C/c1ccco1)c1cccs1	11.2	79.2*
Cc1cc(C)cc(S(=O)(=O)N2CCCC(C)(C(=O)NCc3ccccc3)C2)c1 (stereo not drawn)	-6.6	40.6
COc1cccc(C2C=C(c3ccc(Cl)cc3)Nc3ncnn32)c1OC (stereo not drawn)	-4.9	58.0*
COc1ccc(CN2CCc3nc(N4CCN(c5ccccc5)CC4)ncc3C2)cc1	0.0	33.0
CCCSc1nnc2c(n1)OC(c1cc3c(cc1[N+](=O)[O-])OCO3)Nc1ccccc1-2 (stereo not drawn)	4.2	-6.0
CC(=O)C1=C(C)NC(SCC(=O)c2ccc([N+](=O)[O-])cc2)=C(C#N)C1c1ccco1 (stereo not drawn)	37.7	68.6*
COc1ccc(NC(=O)C2CCCN(C(=O)c3cccc(C(F)(F)F)c3)C2)cc1 (stereo not drawn)	-3.7	32.8
CCOCC(=O)N1CCCC(c2ccnc(Nc3ccc(OC)cc3)n2)C1 (stereo not drawn)	-2.4	6.7
O=c1c2c3c(sc2nc2c4ccccc4c(NCC4CCCO4)nn12)CCCC3 (stereo not drawn)	-0.2	65.1*
CC[C@@H]1C(=O)[C@H](Cc2ccccc2)[C@H]2CCCC(=O)N3CC[C@@H]1[C@@H]23	-1.4	16.9
SMILES	Pf apPOL inh	mHTT-CaM PPI inh
CC(=O)NC(c1ccc(Cl)cc1Cl)c1cc(Cl)c2cccnc2c1O (stereo not drawn)	-9.6	100.0*
O=C(CN1CCCC1)N1N=C(c2ccccc2)CC1c1ccc2c(c1)OCO2 (stereo not drawn)	3.8	99.2*
CCOc1cc(-c2ccc(OCc3ccccc3)c(OC)c2)cc(=O)c2c(C)oc(C)c12	-2.7	70.0*
N#CCNC(=O)OCc1ccccc1	-13.5	·
Cc1cc(C)c(C(=O)N2CCC(CC(=O)NCc3ccc(OC(C)C)cc3)CC2)[nH]1	6.1	-9.4
Cc1cc2ccccc2n1CCNS(=O)(=O)c1ccc(Br)cc1	-1.3	36.0
O=C(Cc1cccc(F)c1)N1CCc2[nH]cnc2C1c1ccccn1 (stereo not drawn)	-8.2	70.4*
CCN1C(=O)/C(=C2\C=Cc3ccccc3N2CC)SC1=Nc1ccccc1	-2.2	97.0*
CCC(C(=O)Nc1ncc(S(=O)(=O)c2ccc([N+](=O)[O-])cc2)s1)c1ccccc1 (stereo not drawn)	-1.6	61.0*
Cc1ccc(OCC(=O)NCC23CCCC2N(C)C(=O)CC3)cc1 (stereo not drawn)	-8.1	0.4
CCOc1ccc(CN2CCc3nc(N4CCCC4)ncc3C2)cc1	7.2	18.4
Cc1ccc(C(=O)N2CCN(C(C(=O)N3CCOCC3)C3CCCC3)CC2)cc1 (stereo not drawn)	0.0	24.8
COCCN=C1Nc2ccccc2NC12CCCN(C(=O)c1n[nH]c3ccccc13)C2 (stereo not drawn)	-6.8	75.7*
O=C1C(=Cc2cc(Br)cc3c2OCOC3)Oc2c1ccc(O)c2CN1CCOCC1	-1.9	8.2
O=C1[C@H]2CCC=C[C@H]2[C@H](c2cccc(Br)c2)N1Cc1ccccc1	0.9	65.9*
COc1ccc(/C=C2\c3cc([N+](=O)[O-])ccc3-c3c2cc([N+](=O)[O-])cc3[N+](=O)[O-])cc1OC	-3.8	9.0
Cc1ccc(CNC(=O)Nc2ccc3nnc(C)n3c2)cc1	-1.4	-10.1
COc1ccccc1N1CCN(S(=O)(=O)c2ccc3[nH]c4c(c3c2)CCCC4)CC1	-4.7	50.1*
Cn1nc(-c2ccccc2)cc1C(=O)NCCn1nc(-c2ccc(Cl)cc2)ccc1=O	-7.7	-5.7
